Here are results for 24 compounds from PubChem BioAssay.

A short description of test [1]: antimalarial activity against Dd2 strain (AID 2302;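 active = growth inhibition above 50% at the single 2 µM test dose, taken to imply half-maximal potency below 2 µM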;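 also: 0% = DMSO untreated growth and 100% = chloroquine plus artemisinin killed control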). Conditions: P. falciparum Dd2 in RBCs, LDH growth readout, 72 h; at 2 µM; hits give high values.
The nature of test [2]: human hepatoma cell viability loss – ATP luminescence, cytotoxicity control for P. falciparum antimalarial project, primary screen (AID 2303;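 active = inhibition above 50%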;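 also: 0% = DMSO wells and 100% = digitonin-killed cells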). Conditions: HepG2 viability, 24-48 h, at 10 µM, hits give high values.
The target in test [3] is L-lactate dehydrogenase (Plasmodium falciparum (isolate CDC / Honduras)) (UniProt Q27743). Put plainly: PfLDH activity inhibition – cell lysate, 3D7 strain, counter-screen for P. falciparum growth inhibition project (AID 2304).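 Also: 0% = vehicle and 100% = reference inhibitor.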 Conditions: P. falciparum 3D7 crude extract, LDH APAD/NBT absorbance; at 2 µM; hits give high values. For orientation: The purpose of a counterscreen is to sort out artefacts and off-target activity.
Sequence of L-lactate dehydrogenase (Plasmodium falciparum (isolate CDC / Honduras)) (Q27743 whole entry, looked up): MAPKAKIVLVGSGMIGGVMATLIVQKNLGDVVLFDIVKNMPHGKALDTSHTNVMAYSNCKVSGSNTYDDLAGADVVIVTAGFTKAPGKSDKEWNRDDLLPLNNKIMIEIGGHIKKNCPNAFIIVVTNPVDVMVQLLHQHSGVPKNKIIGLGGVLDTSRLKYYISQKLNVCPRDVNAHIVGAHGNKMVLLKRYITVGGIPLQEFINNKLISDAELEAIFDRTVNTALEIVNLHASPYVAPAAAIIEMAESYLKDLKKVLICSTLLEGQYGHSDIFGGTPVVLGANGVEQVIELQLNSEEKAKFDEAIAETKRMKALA

Test [4] in a line: inhibition of 3D7 malaria parasite growth – strain 3D7 (AID 2306).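 Also: 0% = DMSO wells and 100% = chloroquine plus artemisinin control wells.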 To be noted: P. falciparum 3D7 erythrocytic growth, LDH absorbance, 72 h; at 2 µM; hits give high values.
The target in test [5] is Calcium-dependent protein kinase 1 (Plasmodium falciparum (isolate 3D7)) (UniProt P62344). Description: PfCDPK1 kinase inhibitors, biochemical, TCAMS library (AID 1159585; cut-off not given, nearly all actives have IC50 up to about 0.98 µM;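 also: inhibitors leave more ATP so luminescence rises with inhibition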). Conditions: recombinant PfCDPK1, Kinase-Glo ATP depletion luminescence. (In general: Kinase-Glo reads ATP consumption through a luciferase reaction.)
Sequence of Calcium-dependent protein kinase 1 (Plasmodium falciparum (isolate 3D7)) (P62344 whole entry, looked up): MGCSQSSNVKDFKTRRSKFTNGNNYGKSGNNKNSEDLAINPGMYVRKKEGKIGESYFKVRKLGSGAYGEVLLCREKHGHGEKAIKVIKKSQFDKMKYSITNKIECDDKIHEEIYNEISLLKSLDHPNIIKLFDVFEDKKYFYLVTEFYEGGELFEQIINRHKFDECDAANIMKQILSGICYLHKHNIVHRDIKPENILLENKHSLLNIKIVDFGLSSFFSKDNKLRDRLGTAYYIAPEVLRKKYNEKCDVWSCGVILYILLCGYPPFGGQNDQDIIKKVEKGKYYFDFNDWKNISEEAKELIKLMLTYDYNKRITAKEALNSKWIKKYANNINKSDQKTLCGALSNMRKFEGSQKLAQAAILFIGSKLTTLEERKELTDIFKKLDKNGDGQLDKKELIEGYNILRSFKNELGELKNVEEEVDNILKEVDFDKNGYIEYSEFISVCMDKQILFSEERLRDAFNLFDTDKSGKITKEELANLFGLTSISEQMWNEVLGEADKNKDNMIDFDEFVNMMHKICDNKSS
Test [6] deals with Plasmodium falciparum protein kinase 6 (PK6, PF3D7_1337100) (UniProt Q8IDW1). Put plainly: PfPK6 kinase inhibitors, biochemical, TCAMS library (AID 1159586). Conditions: recombinant PfPK6, Kinase-Glo ATP depletion luminescence.
Sequence of Plasmodium falciparum protein kinase 6 (PK6, PF3D7_1337100) (Q8IDW1 1-305): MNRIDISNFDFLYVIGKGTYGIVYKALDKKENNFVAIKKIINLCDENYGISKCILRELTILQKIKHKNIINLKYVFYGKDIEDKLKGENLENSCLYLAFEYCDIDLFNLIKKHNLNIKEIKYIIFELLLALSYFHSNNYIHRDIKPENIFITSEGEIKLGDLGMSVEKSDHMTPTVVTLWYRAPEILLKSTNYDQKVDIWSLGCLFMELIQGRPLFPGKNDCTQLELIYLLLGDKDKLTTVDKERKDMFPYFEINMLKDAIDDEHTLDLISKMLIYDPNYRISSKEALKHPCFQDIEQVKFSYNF
Test [7] deals with Protein kinase 7 (PK7), Plasmodium falciparum 3D7 (PF3D7_0213400) (UniProt Q7YTF7). Description: inhibition of Plasmodium PK7 catalytic activity – biochemical, TCAMS antimalarial set, Kinase-Glo luminescence (AID 1159587). Conditions: recombinant PfPK7, Kinase-Glo ATP depletion luminescence.
Sequence of Protein kinase 7 (PK7), Plasmodium falciparum 3D7 (PF3D7_0213400) (Q7YTF7 1-343): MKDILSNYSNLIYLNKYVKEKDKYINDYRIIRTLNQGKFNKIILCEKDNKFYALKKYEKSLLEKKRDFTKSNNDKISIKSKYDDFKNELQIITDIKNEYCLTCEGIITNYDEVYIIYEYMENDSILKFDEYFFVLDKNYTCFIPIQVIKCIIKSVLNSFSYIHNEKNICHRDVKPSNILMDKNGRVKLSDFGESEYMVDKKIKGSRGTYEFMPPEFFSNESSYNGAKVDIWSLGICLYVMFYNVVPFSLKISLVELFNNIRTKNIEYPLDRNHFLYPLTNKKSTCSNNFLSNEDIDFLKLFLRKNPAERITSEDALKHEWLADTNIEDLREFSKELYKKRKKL
Test [8] addresses Calcium-dependent protein kinase 4 (Plasmodium falciparum (isolate 3D7)) (UniProt Q8IBS5). Description: PfCDPK4 kinase inhibitors, biochemical, TCAMS library (AID 1159588; cut-off not given, nearly all actives have IC50 up to about 0.91 µM). Conditions: recombinant PfCDPK4, Kinase-Glo ATP depletion luminescence.

Values without a mark were called inactive. For part of these data: Potency and affinity values are given separately. The source made the active and inactive calls. Unless noted, no rule for the calls is given here.

Sequence of Calcium-dependent protein kinase 4 (Plasmodium falciparum (isolate 3D7)) (Q8IBS5 whole entry, looked up): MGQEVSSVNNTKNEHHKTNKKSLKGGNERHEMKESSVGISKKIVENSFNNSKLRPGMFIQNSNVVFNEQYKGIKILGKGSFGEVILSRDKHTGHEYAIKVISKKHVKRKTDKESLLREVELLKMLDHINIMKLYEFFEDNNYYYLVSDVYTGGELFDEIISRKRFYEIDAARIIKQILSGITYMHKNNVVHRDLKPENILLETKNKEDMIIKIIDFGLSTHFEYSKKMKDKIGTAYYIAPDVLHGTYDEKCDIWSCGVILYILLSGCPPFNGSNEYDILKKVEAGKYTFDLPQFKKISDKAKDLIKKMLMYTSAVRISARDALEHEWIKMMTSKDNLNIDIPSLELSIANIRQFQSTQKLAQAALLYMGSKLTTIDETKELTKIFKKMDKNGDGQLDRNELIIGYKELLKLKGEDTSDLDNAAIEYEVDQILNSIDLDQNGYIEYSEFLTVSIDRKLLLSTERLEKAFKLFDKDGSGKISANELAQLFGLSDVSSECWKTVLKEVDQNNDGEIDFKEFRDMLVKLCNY

With `Cc1cc(NC2CCN(Cc3ccccc3)CC2)nc(NCCCCc2ccccc2)n1`, the growth inhibition in test [1] is 60% (active); in test [4] it was 100% (active). Besides, the inhibition (as a rule, the change of the read-out against control, counted positive when it falls) was 65% (active) in test [2] and 2% in test [3]. Besides, the outcome in test [5], in test [6], in test [7] and in test [8] was inactive.

As to `O=c1cc(NCCCN(Cc2cc3c(Cl)cc(Cl)cc3[nH]2)Cc2cc3c(Cl)cc(Cl)cc3[nH]2)[nH]c2ccccc12`, the growth inhibition in test [1] was 80% (active); in test [4], 87% (active). For the same compound, the inhibition in test [2] is 23%; in test [3] it was -6%. Besides, the outcome in test [5], in test [6], in test [7] and in test [8] was inactive.

`Cc1cccc2[nH]c(-c3ccc(-c4ccc(NC(=O)C(C)CN5CCN(C)CC5)cc4)s3)nc12` (configuration not stated): the growth inhibition was 99% (active) in test [1] and 101% (active) in test [4]. Further, the inhibition is 17% in test [2] and -2% in test [3]. For the same compound, the result in test [5], in test [6], in test [7] and in test [8] was inactive.

As for `COc1ccc(O)c(C(=O)c2cc(C#N)c(=O)n(-c3ccc(Oc4ccccc4)cc3)c2)c1`, the figures for the growth inhibition in test [1] and in test [4] were 20% and 97% (active), respectively. In addition, the results for the inhibition in test [2] and in test [3] were 22% and 5%, respectively. The result in test [5], in test [6], in test [7] and in test [8] was inactive.

As for `Cc1nc2ccc(NC(=O)c3cc(S(=O)(=O)N(C)C)ccc3Cl)cc2s1`, the growth inhibition in test [1] was 77% (active); in test [4], 91% (active). Besides, the results for the inhibition in test [2] and in test [3] were 20% and -2%, respectively. Also, the outcome in test [5], in test [6], in test [7] and in test [8] was inactive.

For the compound `NC(=O)c1cc2nc(Nc3ccc(F)cc3)nc(Nc3ccc(S(N)(=O)=O)cc3)c2[nH]1`, the growth inhibition in test [1] was 99% (active); in test [4], 101% (active). The values for the inhibition in test [2] and in test [3] were 2% and 4%, respectively. Also, the outcome in test [5], in test [6], in test [7] and in test [8] was inactive.

Regarding `CCCCCCCCn1c2c(c(=N)c3c1CCC3)CCC2`, the growth inhibition in test [1] was 93% (active); in test [4] it was 99% (active). Also, the inhibition in test [2] was 47%; in test [3], -5%. Further, the outcome in test [5], in test [6], in test [7] and in test [8] was inactive.

For the compound `CCOc1cc(C(=O)NCCN(C(C)C)C(C)C)ccc1-c1nc2ccc(Cl)cc2[nH]1`, the growth inhibition is 90% (active) in test [1] and 101% (active) in test [4]. Also, the figures for the inhibition in test [2] and in test [3] were 4% and 2%, respectively. In addition, the outcome in test [5], in test [6], in test [7] and in test [8] was inactive.

Turning to `c1cnc2ccc(NCc3ccc(-c4ccc(CNC5CCCC5)cc4)cc3)cc2c1`, the figures for the growth inhibition in test [1] and in test [4] were 21% and 97% (active), respectively. Moreover, the values for the inhibition in test [2] and in test [3] were 27% and -2%, respectively. The result in test [5], in test [6], in test [7] and in test [8] was inactive.

In the case of `Cc1ccccc1C1CCN(C2CCC(NC(=O)/C=C/c3ccc(C(F)(F)F)cc3)CC2)CC1` (configuration not stated), the growth inhibition is 19% in test [1] and 95% (active) in test [4]. Also, the inhibition in test [2] is 64% (active); in test [3] it was -3%. Besides, the result in test [5], in test [6], in test [7] and in test [8] was inactive.

`CCc1ccc(C2CCN(CCCCNC(=O)c3ccc(NC(=O)c4ccc(Cl)cc4)cc3)CC2)cc1`: the growth inhibition in test [1] is 63% (active); in test [4], 100% (active). The inhibition in test [2] is 15%; in test [3] it was -3%. For the same compound, the outcome in test [5], in test [6], in test [7] and in test [8] was inactive.

On to `CCCCCc1ccc(NC(=O)Nc2ccc(Cn3ncc(N4CCCNCC4)c(Cl)c3=O)cc2)cc1`, for which the growth inhibition in test [1] is 23%; in test [4] it was 87% (active). Moreover, the inhibition in test [2] was 15%; in test [3], 3%. The result in test [5], in test [6], in test [7] and in test [8] was inactive.

`CC(=O)Nc1nc(C(=O)Nc2ccc(-c3cccc(-c4nc5c(C)cccc5[nH]4)c3)cc2)cs1`: the growth inhibition in test [1] was 73% (active); in test [4], 101% (active). Further, the figures for the inhibition in test [2] and in test [3] were 100% (active) and -4%, respectively. Further, the result in test [5], in test [6], in test [7] and in test [8] was inactive.

Consider `CC1CCN(CC[C@H]2CCCN2S(=O)(=O)c2cccc(NC(=O)c3ccc(-c4ccccc4)cc3)c2)CC1`, for which the values for the growth inhibition in test [1] and in test [4] were 36% and 87% (active), respectively. Besides, the inhibition was 38% in test [2] and -6% in test [3]. Also, the outcome in test [5], in test [6], in test [7] and in test [8] was inactive.

Consider `Cc1c(S(=O)(=O)Nc2ccc3nccc(N4CCN[C@H](C)C4)c3c2)sc2ccc(Cl)cc12`, for which the results for the growth inhibition in test [1] and in test [4] were 0% and 96% (active), respectively. Further, the figures for the inhibition in test [2] and in test [3] were 16% and -3%, respectively. Moreover, the outcome in test [5], in test [6], in test [7] and in test [8] was inactive.

As to `COc1ccccc1CN1CCC(NC(=O)c2ccc(-c3cccc(C(F)(F)F)c3)s2)CC1`, the values for the growth inhibition in test [1] and in test [4] were 12% and 85% (active), respectively. In addition, the inhibition in test [2] is 83% (active); in test [3], -2%. Moreover, the outcome in test [5], in test [6], in test [7] and in test [8] was inactive.

Turning to `COc1ccc(C2C(C(=O)OC3CCCC3)=C(C)NC3=C2C(=O)CCC3)cc1Br` (configuration not stated), the growth inhibition is 77% (active) in test [1] and 94% (active) in test [4]. For the same compound, the inhibition is -2% in test [2] and 5% in test [3]. For the same compound, the result in test [5], in test [6], in test [7] and in test [8] was inactive.

For `Nc1nccc(-c2ccc3c(-c4cccc(F)c4)cnc(N)c3c2)n1`, the growth inhibition in test [1] was 44%; in test [4], 93% (active). In addition, the inhibition is 41% in test [2] and 5% in test [3]. Further, the result in test [5], in test [6], in test [7] and in test [8] was inactive.

Turning to `COc1cc(C(F)(F)F)nc2c(CNCCCNc3cc(=O)c4ccccc4[nH]3)scc12`, the growth inhibition in test [1] is 16%; in test [4] it was 92% (active). In addition, the inhibition in test [2] is -7%; in test [3], -2%. Further, the outcome in test [5], in test [6], in test [7] and in test [8] was inactive.

Regarding `Cc1nn(C2CCS(=O)(=O)C2)c(C)c1C1Nc2ccccc2C(=O)N1Cc1ccc2c(c1)OCO2` (configuration not stated), the results for the growth inhibition in test [1] and in test [4] were 93% (active) and 98% (active), respectively. In addition, the inhibition in test [2] was 7%; in test [3], 2%. The result in test [5], in test [6], in test [7] and in test [8] was inactive.

In the case of `CCCc1cc(C(C)=O)ccc1OCCCON1C(N)=NC(N)=NC1(C)C`, the growth inhibition in test [1] and in test [4] was 96% (active) each time. For the same compound, the inhibition in test [2] is 61% (active); in test [3] it was 4%. Besides, the result in test [5], in test [6], in test [7] and in test [8] was inactive.

Consider `COC(=O)c1cc(C(O)CNC(C)CCc2cccc(F)c2)ccc1O` (configuration not stated), for which the results for the growth inhibition in test [1] and in test [4] were 77% (active) and 94% (active), respectively. In addition, the inhibition in test [2] was 38%; in test [3] it was -2%. Moreover, the outcome in test [5], in test [6], in test [7] and in test [8] was inactive.

As to `Cc1cccc2[nH]c(-c3cccc(-c4cccc(NC(=O)Nc5ccsc5)c4)c3)nc12`, the values for the growth inhibition in test [1] and in test [4] were 41% and 102% (active), respectively. Moreover, the inhibition in test [2] is 15%; in test [3], -3%. Besides, the result in test [5], in test [6], in test [7] and in test [8] was inactive.

Take `CC(=O)Nc1ccc(C(=O)Nc2cccc(-c3ccc(-c4nc5c(C)cccc5[nH]4)cc3)c2)cn1`: the growth inhibition in test [1] was 94% (active); in test [4], 100% (active). Besides, the figures for the inhibition in test [2] and in test [3] were 25% and 4%, respectively. The outcome in test [5], in test [6], in test [7] and in test [8] was inactive.
